Screening results as filed in PubChem.
Compounds with a hit are over-represented: about 7.3% of the library has one in this group of screens.
SMN2 splice enh – enhancers of SMN2 splice variant expression | HEK293 SMN2-luciferase splicing reporter, luminescence, 30-36 h | Potency, µM (titrated, usually from 46.1 µM), without a hit: at the top dose activity change, positive = activation, usual class: activators | 2.8% of 210,000 active; note: % of control where 0% means no effect; nearly all actives have a fitted effect of over 55% in size
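HEK293 cells carry an SMN2 […]–luciferase reporter in which exon 7 inclusion puts luciferase in frame. Cells were plated 10-12 h before compound addition, then incubated 30-36 h at 37C. ONE-Glo luminescence was read; sodium butyrate at 4.5 mM final served as control.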
Rab9 promoter act – Rab9 promoter activation | 2.8% of 320,000 active | Potency, µM (highest dose often 9.22 µM), for the others: at the highest dose activation, negative = inhibition, most hits filed as activators | AID 485297 | Huh7 Rab9 promoter-luciferase reporter, luminescence, 24 h; note: % of control where 0% means no effect; nearly all actives have a fitted effect of over 60% in size
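Steps: seed 1500 Huh7 Rab9-luc cells per well, rest 2 h at 37 °C; add compound in DMSO; incubate 24 h; add luciferase reagent, 10 min ambient; read luminescence.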
NPC1 promoter act – activates the NPC1 promoter; Huh7 NPC1 promoter luciferase reporter, 24 h; Potency, µM (titrated, usually from 9.22 µM), inactives show at the highest dose activation, usual class: activators; 2.4% of 320,000 active; note: % of control where 0% means no effect; nearly all actives have a fitted effect of over 60% in size
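Quantitative HTS used a cell-based reporter: Huh7 cells stably bearing the NPC1 promoter upstream of luciferase were treated with compounds for 24 h, and promoter activation was read as luminescence.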
ELG1 genotoxic – inducers of genotoxicity in HEK293T ELG1-luciferase cells. AID 504466. 1.3% of 330,000 active. HEK293T ELG1-luciferase reporter, luminescence, 16 h. Potency, µM (titrated, usually from 46 µM), for inactives: at the top dose activity change, positive = activation, actives largely listed as activators; note: % of control where 0% means no effect; nearly all actives have a fitted effect of over 60% in size
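DMSO vehicle served as control against compound-treated ELG1-luciferase HEK293T cells; exposure lasted 16 hr at 37 °C and 5% CO2, followed by ONE-Glo luminescence detection after 30 min.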
FLuc counter – inhibits or activates purified firefly luciferase, miR-21 counter-screen; purified FLuc, Km substrates, luminescence inhibition; Potency, µM (doses to about 57.5 µM), without a hit: top-dose activity change, negative = inhibition, most hits filed as inhibitors; 6.9% of 360,000 active; AID 588342;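 note: plate controls were vehicle for no effect and reference inhibitor for full effect; nearly all actives have a fitted effect of over 55% in size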
Target sequence (P08659 whole entry, looked up): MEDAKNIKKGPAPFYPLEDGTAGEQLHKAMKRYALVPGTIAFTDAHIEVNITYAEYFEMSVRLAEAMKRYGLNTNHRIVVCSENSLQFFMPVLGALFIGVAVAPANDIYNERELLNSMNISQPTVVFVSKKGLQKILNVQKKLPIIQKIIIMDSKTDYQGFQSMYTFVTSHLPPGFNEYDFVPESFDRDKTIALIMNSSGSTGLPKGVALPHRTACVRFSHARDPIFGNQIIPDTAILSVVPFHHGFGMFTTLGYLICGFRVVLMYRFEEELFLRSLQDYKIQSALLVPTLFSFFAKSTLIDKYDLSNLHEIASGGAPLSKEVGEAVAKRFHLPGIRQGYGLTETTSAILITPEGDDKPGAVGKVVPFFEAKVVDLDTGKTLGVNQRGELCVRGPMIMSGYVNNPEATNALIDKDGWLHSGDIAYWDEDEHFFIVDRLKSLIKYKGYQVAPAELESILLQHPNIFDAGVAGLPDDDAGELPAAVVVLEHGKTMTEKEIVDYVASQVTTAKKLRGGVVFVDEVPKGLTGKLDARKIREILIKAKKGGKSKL
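Purified P. pyralis luciferase (10nM final) with 10uM D-luciferin and 10uM ATP (Km levels) in 50mM Tris acetate pH 7.5, 10mM Mg acetate, 0.01% Tween-20, 0.05% BSA; qHTS 6-point titration, ~60 µM downward; luminescence read.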
Luc counter – blocks Kinase-Glo luciferase, a counter-screen artifact. 0.28% of 200,000 active. Q27757. Potency, µM (doses to about 38.3 µM), without a hit: at the top dose activity change, negative = inhibition, usual class: inhibitors. Kinase-Glo luciferase, ATP luminescence, 8 min; note: % is set by controls: 0 for no effect and ±100 for the full control effect; nearly all actives have a fitted effect of over 60% in size
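Luminescence was the read-out, taken after 8-minute incubation at ambient temperature. Luciferase turned over luciferin with 10 uM ATP in imidazole pH 7.2 buffer containing KCl, MgCl2, Tween 20 and BSA.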
* marks the source's active call; other numbers are inactive results; ? = inconclusive; nt = not tested or not shown; [ ] = remark or other dose. Calls come from the whole dose curve; as a rule, active = well fitted curve in the direction sought with a large enough effect; inconclusive = small, poorly fitted or top-dose-only effect, or another doubt; inactive = no such curve, though single readings can be large; an effect the other way counts as inactive or inconclusive. Potency is the fitted concentration of half-maximal effect.

SMILES	SMN2 splice enh	Rab9 promoter act	NPC1 promoter act	ELG1 genotoxic	FLuc counter	Luc counter
Cc1ccc(-c2csc(N=C(N)N)n2)c(C)c1	nt	13%	12%	5%	?	nt
COCCCNc1nc2c(-c3ccc(Cl)cc3)nnn2c2ccccc12	-5%	-7%	-3%	-1%	-1%	-3%
Cc1ccc(S(=O)(=O)N(C)C)cc1NC(=O)COC(=O)/C=C/c1cnc2ccccc2n1	8%	7%	1%	27%	17µM*	-1%
O=C(COc1ccc(Br)cc1Cl)Nc1ncn[nH]1	?	nt	nt	nt	2.1µM*	nt
CCCCCC(=O)NC(=S)Nc1ccc(N2CCCCC2)c(Cl)c1	nt	2%	-2%	1%	1%	nt
O=C(Nc1ccc(Oc2cccnc2)cc1)C1CCN(Cc2ccc(F)cc2)CC1	nt	-7%	-1%	-5%	-1%	nt
CC1(C)OC(=O)C(=CNc2cccc(C(=O)O)c2)C(=O)O1	0%	?	24%	1%	15µM*	1%
CN(CCC(=O)Nc1ccc2c(c1)OCO2)Cc1ccccc1	-10%	9%	5%	-1%	-7%	1%
O=C(Nc1cccc(-c2nc3ccccc3[nH]2)c1)c1cccc(NC(=O)c2ccco2)c1	-90%	1%	19%	-23%	?	-6%
COc1ccccc1N1CCN(c2nc(N)c(C#N)c(CC#N)c2C#N)CC1	-16%	-1%	-5%	6%	0%	-2%
Fc1ccc(-n2cc(CNCCc3ccccn3)c(-c3ccccc3Cl)n2)cc1	nt	-36%	-5%	-6%	-15%	4%
CCN1CCN(Cc2ccc(OCc3ccccc3)cc2)CC1	-35%	17%[1.84 µM]	4µM*	10µM*	21µM*	-2%
Fc1ccccc1NC(=S)N/N=C/c1ccccc1Br	11µM*	3.2µM*	?	4.5µM*	13µM*	-3%
Cc1ccc(C)c(CN2CCC(CNC(=O)Nc3ccc(F)c(Cl)c3)CC2)c1	nt	-4%	-4%	-9%	4%	nt
CCCCOc1ccc(C(=O)NCC(=O)N2CCN(Cc3ccc4c(c3)OCO4)CC2)cc1	nt	-8%	-2%	-4%	-6%	nt
C=CCn1c(C)cc(C(=O)Cn2ncc(Cl)c(Cl)c2=O)c1C	?	-25%	-16%	-15%	5.4µM*	-4%
Cc1nn(-c2nc3ccccc3s2)c(N)c1-c1ccccc1	7.1µM*	2.2µM*	2.5µM*	?	1.9µM*	-28%
Cc1ccc(NC(=O)c2ccc(OC(=O)c3cc4ccccc4o3)cc2)cc1	10µM*	2µM*	3.5µM*	3.2µM*	-14%	-1%
O=C1/C(=C/c2ccc([N+](=O)[O-])cc2)C=C(c2ccccc2)N1c1ccccc1	nt	1%	2%	3%	0%	nt
Cc1nnc2sc(SCc3ccccc3)nn2c1=O	7%	-6%	1%	3%	0%	0%
Cn1c(=O)n(C)c2cc(N3CCOCC3)c(NS(=O)(=O)c3ccc(F)cc3)cc21	8%	nt	nt	nt	1%	nt
Cc1cccc(/C=N/NC(=O)c2cc(Br)ccc2OCc2ccccc2)n1	nt	1%	-5%	-3%	3%	nt
COc1ccc(S(=O)(=O)Nc2ccc(S(=O)(=O)N3CCOCC3)cc2)cc1C	nt	-4%	-2%	-2%	4%	0%
O=C(COc1ccccc1O)Nc1ccccc1Cl	3%	?	4µM*	?	21µM*	-2%
c1ccc2c(c1)Cc1cc(CN3CCOCC3)ccc1-2	14µM*	?	4µM*	?	9.5µM*	4%
SMILES	SMN2 splice enh	Rab9 promoter act	NPC1 promoter act	ELG1 genotoxic	FLuc counter	Luc counter
CCC(C)Nc1nc2ccccc2n2c(C)nnc12 (stereo unspecified)	nt	1%	9%	?	-3%	nt
COc1cc(/C=N/NC(=O)c2ccncc2)ccc1OCc1cnc(Cl)s1	13µM*	-2%	0%	17%	3%	3%
Cc1occc1C(=O)N/N=C/c1c[nH]c2ccccc12	5%	?	?	?	13µM*	-6%
CCOC(=O)Cc1csc(NC(=O)c2ccc(Br)s2)n1	-6%	12%	1%	-9%	24µM*	-6%
COCCNC(=O)c1cc2c(s1)-c1ccc(Cl)cc1SC2	nt	2.2µM*	2.5µM*	?	6µM*	nt
CCc1ccc2oc(C(=O)Nc3c(C)n(C)n(-c4ccccc4)c3=O)cc(=O)c2c1	-16%	nt	nt	nt	-8%	nt
CC1(C)Cc2nc3sc(C(=O)NCCO)c(N)c3cc2CO1	?	15%	25%	8%	27µM*	-8%
C=CCNc1nnc(-c2ccncc2)s1	-5%	16%	0%	-1%	-1%	-5%
COc1ccccc1NC(CC(=O)c1ccccc1)C(=O)OCC(=O)c1ccc(C)cc1 (stereo unspecified)	8.9µM*	26%	10%	2.3µM*	3.4µM*	-2%
O=C(Nc1ccc2nn(-c3ccccc3)nc2c1)c1cccs1	?	3.5µM*	?	?	-11%[2.3 µM]	-3%
OC1=C(O)c2nc3cc(C(F)(F)F)ccc3nc21	nt	0%	-3%	0%	?	nt
CCOc1ccc(NC(=O)c2ccccc2CO)cc1	12%	?	?	?	17µM*	-17%
CN(C)S(=O)(=O)c1cccc(C(=O)Nc2ccccc2)c1	7%	18%	20%	0%	?	-1%
COc1cc(/C=N/NS(=O)(=O)c2ccc(C)cc2)ccc1OCc1ccc(C(=O)O)cc1	nt	4.5µM*	0.79µM*	?	0.024µM*	nt
O=C(Nc1ccc(F)cc1F)c1cc(S(=O)(=O)N2CCCCC2)c[nH]1	nt	nt	nt	nt	-18%	nt
[O-]/[N+](=C\c1cccc(Br)c1)c1ccccc1	27%	19%	2%	15%	24µM*	?
Cc1ccccc1Cn1nnc(-c2ccc3c(c2)OCO3)n1	4µM*	?	21%	19%	15µM*	3%
O=[N+]([O-])c1ccc2[nH]nc(-c3ccccc3)c2c1	-6%	1%	-2%	-2%	-1%	0%
CCOC(=O)OC(C)OC(=O)C1N2C(=O)C(NC(=O)C(N)c3ccccc3)C2SC1(C)C (stereo unspecified)	5%	nt	nt	nt	nt	-1%
COc1ccc(C2c3[nH]c4ccccc4c3C[C@H]3C(=O)N(CCCO)CC(=O)N23)c(OC)c1 (stereo partly specified)	nt	0%	-4%	2%	-2%	nt
Cc1cccc(NC(=O)CSc2nnc(NC(=O)C3CC3)s2)c1C	nt	16%	-1%	8%	0%	nt
NCc1cccc(CNc2ccc([N+](=O)[O-])cc2C(N)=O)c1	nt	3.2µM*	?	?	-2%	nt
